The assay can be described thus: qHTS to identify inhibitors of the type 1 interferon - major histocompatibility complex class I in skeletal muscle: Secondary screen by immunofluorescence. Note: nearly all actives have a fitted effect of over 70% in size. Conditions: C25cl48 myoblasts, IFN-b induced HLA-ABC immunofluorescence, 24 h; series mostly up to 49.8 µM. In a few lines: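 HLA-ABC immunofluorescence, with nuclear and cell-body stains, was quantified by laser scanning cytometry. Read-out followed 24 h of IFN-beta (4.0 ng/ml) stimulation of C25cl48 human myoblasts with compounds titrated 1:3 over 11 points from 50 uM, with ruxolitinib as inhibitor control.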
In general terms: qHTS replaces the single test concentration by a dilution series.

Records with an inconclusive call do not appear. Calls of active or inactive are those of the source. Calls come from the whole dose curve; as a rule, active = well fitted inhibition curve with a large enough effect; inconclusive = small, poorly fitted or top-dose-only effect; inactive = no such curve, though single readings can be large or run the other way.

The record followed here is PubChem BioAssay AID1347414 (National Center for Advancing Translational Sciences (NCATS), 2020).
Potency is the fitted concentration of half-maximal effect.

In the case of `CO[C@@H]1[C@@H](O)[C@H](O)[C@@H](n2c3c(Cl)cccc3c3c4c(c5c6cccc(Cl)c6[nH]c5c32)C(=O)NC4=O)O[C@H]1CO`, the Potency entry was “inactive”.

As for `COc1ncc(Nc2ncc(C(C)N3CCN(S(C)(=O)=O)CC3)cc2-c2nc(C)nc(N)n2)cc1F` (configuration not stated), the Potency result is “inactive”.

Take `CC(=O)[C@]1(O)Cc2c(O)c3c(c(O)c2[C@@H](O[C@H]2C[C@H](N)[C@H](O)[C@H](C)O2)C1)C(=O)c1ccccc1C3=O`: the Potency was 230 nM (active).

`O=C(NC1CCNCC1)c1[nH]ncc1NC(=O)c1c(Cl)cccc1Cl`: the Potency was 258 nM (active).

With `COc1ccc(-c2nc(N3CCOCC3)c3sc(CN(C)c4ncc(C(=O)NO)cn4)cc3n2)cn1`, the Potency was 5.8 nM (active).

Regarding `C[C@]12C=CC(=O)C=C1CC[C@H]1[C@@H]3C[C@@H](O)[C@](O)(C(=O)CO)[C@@]3(C)C[C@H](O)[C@@]12F`, the Potency entry was “inactive”.

With `O=[N+]([O-])c1ccc2c(c1)S(=O)(=O)C=C2`, the Potency is 1820 nM (active).
